Screens (PubChem BioAssay)
Sampled rows, rich in hits. Any-hit rate of the full collection: about 1.3%.
RN4220 kill = kills Staphylococcus aureus RN4220; S. aureus RN4220 growth, OD600, 16 h; inhibition, % (test concentration not listed); actives 0.33% (n = 330,000); AID 1259311; in the data active = inhibition above about 85%
MazEF act = activators of E. coli MazEF toxin-antitoxin RNase | FAM/BHQ RNA-DNA oligo cleavage fluorescence, 5 h | actives 0.32% (n = 350,000) | P0AE70 | activation, % at 20 µM; in the data active = activation above about 50%
Target sequence (P0AE70 whole entry, looked up): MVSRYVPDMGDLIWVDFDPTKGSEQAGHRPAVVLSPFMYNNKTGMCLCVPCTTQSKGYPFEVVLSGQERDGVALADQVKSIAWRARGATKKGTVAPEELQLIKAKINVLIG
SARS 3CLpro inh-1 = SARS-CoV 3CLpro protease inhibition; inhibition, % at 6 µM; actives 0.14% (n = 290,000); P0C6X7; AID 1706; recombinant SARS-CoV 3CLpro, quenched FRET peptide cleavage; in the data active = inhibition above about 12%
Mtb bLac sens = beta-lactam sensitization of Mtb H37Rv | inhibition, % at 25 µM | actives 0.27% (n = 330,000) | M. tuberculosis H37Rv growth with meropenem, percent inhibition | AID 434955; call rule not given here;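 note: growth measured after seven days incubation then overnight dye step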
Sa ugtP lethal = kills S. aureus RN4220 lacking UgtP; S. aureus RN4220 ugtP deletion, OD600 growth, 16 h; AID 1259309; actives 0.54% (n = 330,000); growth inhibition, % (no concentration beside the values); in the data active = growth inhibition above about 68%
CCHFV vOTU inh = blocks the CCHF virus ovarian tumor domain protease. AID 651958. actives 0.55% (n = 370,000). CCHFV vOTU protease, Pep-AMC fluorescence. inhibition, % at 11.5 µM; in the data active = inhibition above about 30%
SARS 3CLpro inh-2 = confirmation of SARS coronavirus 3C-like protease inhibitors | shares compounds with SARS 3CLpro inh-1 | QFRET protease activity assay, 3CLpro | inhibition, % at 6 µM | actives 36% (n = 380) | AID 1879; in the data active = inhibition above about 13%
Hits are given with their value; . = inactive; / = no result given.

SMILES | RN4220 kill | MazEF act | SARS 3CLpro inh-1 | Mtb bLac sens | Sa ugtP lethal | CCHFV vOTU inh | SARS 3CLpro inh-2
Cc1cc(=O)oc2cc(NC(=O)c3ccccc3OC(F)F)ccc12 | . | . | 13 | . | . | . | .
Cc1ccccc1Nc1nnc(SCC(=O)Nc2ncc(C(F)(F)F)cc2Cl)s1 | . | . | 20 | . | . | . | .
COc1ccc(NS(=O)(=O)c2ccc3oc(Nc4ccc5c(c4)OCCO5)nc3c2)cc1 | . | . | 13 | . | . | . | .
COc1cc(OC)c(OC)cc1/C=C1\Oc2cc(OCC(=O)N3Cc4ccccc4C[C@H]3C(=O)O)ccc2C1=O | . | . | 12 | . | . | / | .
COC(=O)C1=C(C(=O)OC)C2Nc3ccccc3[C@@]23CC(C(=O)OC)N(C(=O)c2ccco2)C3=N1 (some centres not stated) | . | / | / | / | . | / | /
COc1ccc(C(C)=Nn2cnnc2)cc1 | . | / | / | / | . | / | /
CCOC(=O)c1c(C)oc2c1c1c(c3ccccc32)OCN(Cc2ccccn2)C1 | . | . | 13 | . | . | . | .
COc1ccc(Nc2oc(COc3ccc(C)cc3)nc2C#N)cc1 | . | . | 13 | . | . | . | .
COc1ccc(C2CC(c3cccs3)=NN2C(=O)CCl)cc1OC (configuration not stated) | / | . | 74 | . | / | . | 81
Cc1ccc(S(=O)(=O)N2[C@@H](c3ccccc3)C(C(=O)O)=CC[C@H]2c2ccc(Cl)c(Cl)c2)cc1 | / | . | / | . | / | . | /
CC1=Nc2cccc3cccc(c23)N1C | . | . | 13 | . | . | . | .
CC(=O)NC1C(=O)N(CCN2CCOCC2)c2ccc(F)cc21 (configuration not stated) | . | . | 12 | . | . | . | 45
COc1cccc(Nc2nc(C(N)CC(C)C)cs2)n1 (configuration not stated) | / | / | / | / | / | . | /
Cc1cccc(C)c1Nc1nnc(SCC(=O)Nc2ncc(C(F)(F)F)cc2Cl)s1 | . | . | . | . | . | . | /
COC(=O)c1ccc(NC(=O)c2ccc(NC(=O)c3ccco3)cc2)cc1 | . | . | 13 | . | . | . | .
O=S(=O)(N=C(c1ccc(Cl)cc1)N1CCOCC1)c1ccc(Cl)cc1 | . | / | / | / | . | / | /
C=CCSC1=N/C(=C\c2cccnc2)C(=O)N1c1ccc(OC)cc1 | . | . | . | . | . | . | /
COc1ccc(C(CNC(=O)C(=O)NC2CCCC2)N2CCN(C)CC2)cc1 (configuration not stated) | . | . | / | . | . | . | /
CCCCNC(=O)c1nc(C2CCN(S(=O)(=O)c3ccc(Cl)cc3)CC2)oc1-c1ccccc1 | / | / | / | / | / | . | /
COC(=O)[C@]1(CC(C)C)NC(c2ccc(-c3ccc(C(C)=O)cc3)cc2)C2C(=O)N(C)C(=O)C21 (some centres not stated) | . | / | / | / | . | / | /
COc1cc(/C=N/N=C2/C(=O)Nc3ccccc32)ccc1O | / | . | . | . | / | . | /
COCCCNC(=O)c1cccc(S(=O)(=O)N2CC3(C)CC2CC(C)(C)C3)c1 (configuration not stated) | / | . | / | . | / | . | /
Cc1cc(C=NO)c(C)n1-c1ccncc1 | . | / | / | / | . | / | /
O=C(CSc1ccc(Cl)cc1)c1ccco1 | . | . | . | . | . | / | /
CC(=NNS(=O)(=O)c1ccc(C)cc1)[C@H]1C[C@@H]1c1ccccc1 | . | / | / | / | . | / | /
SMILES | RN4220 kill | MazEF act | SARS 3CLpro inh-1 | Mtb bLac sens | Sa ugtP lethal | CCHFV vOTU inh | SARS 3CLpro inh-2
CCCCCCC1C(C#N)=C(N)OC2=C1C(=O)CC(C)(C)C2 (configuration not stated) | . | . | . | . | . | . | /
COc1cc(C=CC(=O)O)cc(OC)c1O | . | / | / | / | . | / | /
CSc1nsc(NC(=O)OCc2ccc(Cl)cc2)n1 | . | . | 13 | . | . | . | .
CCCC(=O)Oc1ccc2c(C)cc(=O)oc2c1 | . | . | 17 | . | . | . | 24
Nc1cc2nn(-c3ccccc3)nc2cc1Cl | . | . | 12 | / | . | . | .
CC(=NNC(=O)c1ccc(-c2ccccc2)cc1)c1ccco1 | . | / | / | / | . | / | /
CCc1cccc(CC)c1N(COC)C(=O)Cn1c(CO)nc2ccccc21 | . | . | . | . | . | . | /
O=c1oc2ccccc2nc1C=C(O)/C=C\c1ccccc1 | . | / | / | / | . | / | /
CC(C)(C)c1cnnn1-c1ccc(C=O)cc1 | . | . | . | . | . | . | /
COC(=O)C1=C(c2ccc(F)cc2F)CC2CCC1N2C (configuration not stated) | . | / | / | / | . | / | /
